This passage reports growth results from PubChem BioAssay (NCI).

Compounds without any hit were thinned out: in the full panel of roughly 83,000, 20% have a hit.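 Growth was measured after 48 h exposure to one concentration of compound in 96-well plates. Values under 10 count as active.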 Unmarked numbers belong to inactive results. Active and inactive are the calls of the source.

Assay in all cases: NCI-60 one-dose screen, 48 h (100 = growth as untreated, 0 = no growth, -100 = all killed)
In one experiment the test system is T-47D breast. The conditions noted are these: 10 µM unless noted.
The next experiment has as its system BT-549 breast. The note with it: 10 µM unless noted.
The next experiment deals with MDA-MB-435 melanoma. The conditions noted are these: 10 µM unless noted.
The subject of a further experiment is SW-620 colon. The conditions noted are these: 10 µM unless noted.
For another experiment, the system named is MCF7 breast. The conditions noted are these: 10 µM unless noted.
The subject of the next experiment is HCT-116 colon. The conditions noted are these: 10 µM unless noted.
The next experiment concerns HCC-2998 colon. The note with it: 10 µM.
A further experiment relates to KM12 colon. The conditions noted are these: 10 µM unless noted.

As for `CSc1nc2ncncc2[nH]1`, the growth is 93.8% in the experiment with T-47D breast; 110% with BT-549 breast; 91.9% in the experiment on MDA-MB-435 melanoma; 106% with SW-620 colon; 94.4% in the experiment on MCF7 breast; 84.8% in the experiment on HCT-116 colon. The growth in the experiment with HCC-2998 colon is 108%; in the experiment on KM12 colon it was 116%.

Turning to `CCCC(=O)OCC1OC(n2cnc3c(=S)nc[nH]c32)C(OC(=O)CCC)C1OC(=O)CCC` (stereo not given), the growth was 36.5% with T-47D breast; 45.5% in the experiment on BT-549 breast; 38% in the experiment with MDA-MB-435 melanoma; 38.1% with SW-620 colon; 24.2% with MCF7 breast; 35.9% in the experiment on HCT-116 colon. Moreover, the growth in the experiment with HCC-2998 colon is 2.11% (active); in the experiment on KM12 colon, 43.3%.

`C[C@@]1(C(=O)Nc2ccc(F)nc2)CCCN1c1nc(Nc2cc(C3CC3)[nH]n2)c2cccn2n1`: the growth in the experiment on T-47D breast is 7.7% (active); with BT-549 breast, 27.3%; in the experiment on MDA-MB-435 melanoma, 38.1%; with SW-620 colon it was 16.4%; in the experiment on MCF7 breast, 17.9%; in the experiment with HCT-116 colon, 7.82% (active). Moreover, the growth is 42.2% in the experiment on HCC-2998 colon and -23.6% (active) in the experiment with KM12 colon.

As to `Cc1cc2c(-c3nc4ccccn4c3N)c(O)c(O)cc2c(O)c1-c1c(C)cc2c(-c3nc4ccccn4c3N)c(O)c(O)cc2c1O`, the growth is 14.6% with T-47D breast; 21.2% with BT-549 breast; 13.4% with MDA-MB-435 melanoma; 22.7% in the experiment on SW-620 colon; 10.7% in the experiment on MCF7 breast; 9.9% (active) in the experiment with HCT-116 colon. Besides, the growth in the experiment with HCC-2998 colon is 30.7%; with KM12 colon, 22.1%.

Consider `COc1cnc2c(c1)C(=O)c1c-2n(CCCN2CCC(O)CC2)c(=O)c2cc(Cl)ccc12`, for which the growth with T-47D breast is 42.8%; in the experiment with BT-549 breast, 46.9%; in the experiment on MDA-MB-435 melanoma it was 76.1%; in the experiment with SW-620 colon, -32.1% (active); in the experiment with MCF7 breast it was 0.872% (active); in the experiment on HCT-116 colon, -60% (active). Besides, the growth in the experiment with HCC-2998 colon is 51.5%; in the experiment on KM12 colon, 45%.

Consider `CC(C)c1ccc(/C=N/Nc2nc3ccccc3s2)cc1`, for which the growth is 78.2% in the experiment with T-47D breast; 99% with BT-549 breast; 107% in the experiment with MDA-MB-435 melanoma; 102% in the experiment on SW-620 colon; 76.2% in the experiment on MCF7 breast; 89% with HCT-116 colon. Also, the growth is 104% with HCC-2998 colon and 89% in the experiment on KM12 colon.

On to `Cc1cc2c(-c3nc4ccccn4c3NC34CC5CC(CC(C5)C3)C4)c(O)c(O)cc2c(O)c1-c1c(C)cc2c(-c3nc4ccccn4c3NC34CC5CC(CC(C5)C3)C4)c(O)c(O)cc2c1O`, for which the growth in the experiment with T-47D breast was -0.388% (active); with BT-549 breast, 9.45% (active); in the experiment on MDA-MB-435 melanoma, 16.5%; with SW-620 colon, 23.5%; in the experiment with MCF7 breast, 12.3%; with HCT-116 colon it was 12%. The growth in the experiment on HCC-2998 colon is 31%; in the experiment on KM12 colon it was 19.8%.

Consider `Cn1cnc(-c2cc3nccc(Oc4ccc(NC(=S)NC(=O)Cc5ccccc5)cc4F)c3s2)c1`, for which the growth in the experiment on T-47D breast was 65.8%; with BT-549 breast, 77.3%; with MDA-MB-435 melanoma, 93.2%; in the experiment on SW-620 colon, 76.7%; in the experiment with MCF7 breast it was 79.5%; in the experiment on HCT-116 colon, 78.8%. Moreover, the values for the growth in the experiment on HCC-2998 colon and with KM12 colon were 104% and 21.8%, respectively.

For `C/C=C/C=N/NC(=S)Nc1ccccc1`, the growth with T-47D breast is 111%; with BT-549 breast it was 96.5%; in the experiment on MDA-MB-435 melanoma, 109%; with SW-620 colon it was 121%; in the experiment with MCF7 breast, 86%; in the experiment on HCT-116 colon, 97.9%. Moreover, the results for the growth in the experiment on HCC-2998 colon and in the experiment with KM12 colon were 104% and 98.6%, respectively.

Take `NC(=O)c1c(OCc2c(F)cc(Br)cc2F)nsc1NC(=O)NCCCCN1CCCC1`: the growth in the experiment with T-47D breast is -45.1% (active); with BT-549 breast, -51.2% (active); with MDA-MB-435 melanoma, -58.9% (active); in the experiment on SW-620 colon, -60.5% (active); in the experiment with MCF7 breast, 1.88% (active); in the experiment on HCT-116 colon, -37.9% (active). The growth is -13.8% (active) in the experiment with HCC-2998 colon and -4.19% (active) in the experiment on KM12 colon.

For the molecule `CC(C)CC(=O)Nc1n[nH]c2c1CN(C(=O)C1CCN(C)CC1)C2(C)C`, the growth in the experiment with T-47D breast was -3% (active); with BT-549 breast, 33.7%; in the experiment on MDA-MB-435 melanoma, 12%; with SW-620 colon, 9.91% (active); in the experiment with MCF7 breast it was 3.99% (active); in the experiment on HCT-116 colon, 2.94% (active). The growth with HCC-2998 colon was 13.1%; with KM12 colon it was 9.26% (active).

In the case of `Cc1cc(C)n(CC(=O)Nc2ccc(-c3nc4ccccc4s3)cc2)n1`, the growth in the experiment on T-47D breast is 93.3%; in the experiment on BT-549 breast, 115%; in the experiment on MDA-MB-435 melanoma, 107%; with SW-620 colon, 113%; in the experiment with MCF7 breast it was 26.6%; in the experiment with HCT-116 colon, 107%. Moreover, the values for the growth in the experiment on HCC-2998 colon and in the experiment with KM12 colon were 92.9% and 100%, respectively.

Take `Cc1cn(-c2cc(NC(=O)c3ccc(C)c(Nc4nccc(-c5cccnc5)n4)c3)cc(C(F)(F)F)c2)cn1`: the growth with T-47D breast is 45.6%; with BT-549 breast it was 24.2%; with MDA-MB-435 melanoma, -11.9% (active); in the experiment with SW-620 colon it was 60%; with MCF7 breast, 12.8%; with HCT-116 colon, 42.6%. The growth with HCC-2998 colon was 63.8%; in the experiment on KM12 colon it was 30%.

Turning to `COC(=O)CC[C@@H](C)[C@H]1CC[C@H]2C3CC[C@@H]4C[C@@H]5CC[C@]4(C)[C@@]3(O5)[C@H](Br)[C@@H](Br)[C@]12C` (stereo not given in full), the growth in the experiment on T-47D breast is 73.7%; in the experiment on BT-549 breast it was 102%; in the experiment with MDA-MB-435 melanoma, 93.8%; with SW-620 colon, 102%; in the experiment with MCF7 breast, 87.7%; in the experiment with HCT-116 colon, 74.2%. Also, the growth in the experiment with HCC-2998 colon is 94.8%; in the experiment with KM12 colon it was 99.8%.

Consider `CS(=O)(=O)N1CCN(Cc2cc3nc(-c4cccc5[nH]ncc45)nc(N4CCOCC4)c3s2)CC1`, for which the growth is -21.7% (active) in the experiment with T-47D breast; 18.2% in the experiment on BT-549 breast; 22.4% with MDA-MB-435 melanoma; 38.8% with SW-620 colon; 5.28% (active) in the experiment with MCF7 breast; 28.3% in the experiment on HCT-116 colon. Further, the growth was 22.8% in the experiment on HCC-2998 colon and 16.3% in the experiment with KM12 colon.
